Experimental findings from PubChem BioAssay AID2158 (National Center for Advancing Translational Sciences (NCATS), 2009) are described below.

Where “and” joins values, the source holds several entries; their conditions need not be identical. Equal values may be shown once. Results filed as inconclusive are left out. Unmarked numbers belong to inactive results. Calls of active or inactive are those of the source. Calls come from the whole dose curve; as a rule, active = well fitted inhibition curve with a large enough effect; inconclusive = small, poorly fitted or top-dose-only effect; inactive = no such curve, though single readings can be large or run the other way.
Potency is the fitted concentration of half-maximal effect.

The test deals with Cruzipain (Trypanosoma cruzi) (UniProt P25779). Put plainly: Confirmation qHTS Assay for Inhibitors of Cruzain.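 For activity change, negative = inhibition: plate controls were uninhibited enzyme control for no effect and buffer wells lacking enzyme for full effect.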 Note: nearly all actives have a fitted effect of over 40% in size. The note with it: purified cruzain, Z-FR-AMC fluorescence, 0.01% Triton. A digest of the protocol: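 Purified cruzain, 1.5 nM, pre-incubated 15 min at room temperature with compound in 100 mM sodium acetate pH 5.5, 5 mM DTT, 0.01% Triton X-100. Then 2 uM Z-FR-AMC added; AMC fluorescence (ex 360/em 450 nm) increase over 60 s gave reaction progress.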
Sequence of Cruzipain (Trypanosoma cruzi) (P25779 123-467 limits assumed): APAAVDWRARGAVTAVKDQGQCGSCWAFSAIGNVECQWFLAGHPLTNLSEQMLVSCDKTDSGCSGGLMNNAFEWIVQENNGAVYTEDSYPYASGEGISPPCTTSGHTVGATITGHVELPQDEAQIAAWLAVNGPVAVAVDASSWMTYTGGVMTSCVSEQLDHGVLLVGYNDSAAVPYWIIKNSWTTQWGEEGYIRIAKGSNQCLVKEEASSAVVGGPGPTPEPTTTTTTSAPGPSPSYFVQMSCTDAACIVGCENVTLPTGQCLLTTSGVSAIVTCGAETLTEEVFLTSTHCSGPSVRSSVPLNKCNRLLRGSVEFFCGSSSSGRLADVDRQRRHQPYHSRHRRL
Background: qHTS replaces the single test concentration by a dilution series.
On to `N#Cc1nc(Nc2cccc(-c3ccccc3)c2)nc(NC2CCCC2)n1`, for which the Potency was 2240 nM (active).
On the same count and under the same terms, the figure for `O=C(NCCO)c1ccc2nc(-c3ccco3)c(-c3ccco3)nc2c1` is 14100 nM (active).
As for `Clc1ccc(-c2nn3c(-c4cc(-c5ccccc5)n[nH]4)nnc3s2)cc1`, the activity change, negative = inhibition is -13.4%.
For `COC(=O)Sc1nc(N2CCOCC2)c2c(c1C#N)CC(C)(C)OC2`, the Potency was 14100 nM (active).
Still for that read-out and setting: the figure for `Cc1ccc(C)c(OCCn2c(CCNC(=O)C3CCCCC3)nc3ccccc32)c1` is 70.8 nM (active).
Turning to `CC(C)CC(=O)OC1C(N2CCOCC2)c2c(ccc(/C=C/C(=O)N3CCOCC3)c2O)OC1(C)C` (stereo not drawn), the activity change, negative = inhibition is -26%.
Consider `COCC(C)NC(=O)Cn1c(SCc2ccccc2)nc2ccccc21` (stereo not drawn), for which the activity change, negative = inhibition was -6.96%.
Regarding `N#Cc1nc(Nc2ccc3ccccc3c2)nc(NC2CCCC2)n1`, the Potency is 1260 nM (active).
On to `C(/Oc1ccccc1)=C1\Nn2c(nnc2-c2cc(-c3ccccc3)n[nH]2)S1`, for which the activity change, negative = inhibition is -9.74% and -7.34%.
The same measure, in the same setting: the figure for `O=C(c1ccco1)N1CCN(c2ncnc3c2[nH]c2ccc(Cl)cc23)CC1` is -37.6%.
The same measure, in the same setting: the figure for `CC(=O)Nc1ccc(/C=C/C(=O)c2ccc(-n3nncc3-c3ccccc3)cc2)cc1` is 31.4%.
Take `Cc1ccc(Cn2c(CCNC(=O)c3cccc(C)c3)nc3ccccc32)cc1`: the Potency was 2820 nM (active).
Consider `CC(C)(C)OC(=O)NCc1nnc(-c2cc3ccccc3[nH]2)s1`, for which the activity change, negative = inhibition was -12.9%.
`O=C(Cc1nnc(-c2cc3ccccc3[nH]2)o1)Nc1cc(C(F)(F)F)ccc1Cl`: the activity change, negative = inhibition was -3.28%.
For the compound `CCc1ccc2[nH]c(=O)c(CN(Cc3cccnc3)Cc3nnnn3Cc3ccccc3)cc2c1`, the activity change, negative = inhibition is -20.9%.
In the case of `CC(C)C[C@H](NC(=O)[C@@H]1O[C@H]1C(=O)O)C(=O)NCCCCN=C(N)N`, the Potency was 112 nM (active).
With `Cn1nc(-c2ccncc2)nc2c(=O)n(C)c(=O)nc1-2`, the Potency was 891 nM (active).
Consider `Cc1oc(=O)c(NC(=O)c2ccc(Cl)cc2)cc1C(=O)c1ccccc1`, for which the activity change, negative = inhibition is -10.8%.
For the compound `C=C(C)C(=O)OC1(C(F)(F)F)Oc2cc(C)ccc2NC1=O` (stereo not drawn), the Potency was 14100 nM (active).
Take `O=c1oc2ccccc2cc1-c1csc(Cc2nc(-c3ccc(Br)cc3)cs2)n1`: the activity change, negative = inhibition was 1.72%.
`Cc1cc(=O)oc2cc(OCC(=O)N3CCOCC3)ccc12`: the Potency is 8910 nM (active).
On the same count and under the same terms, for `O=C(/C=C/c1ccc2c(c1)OCO2)Nc1ccc(-n2nncc2-c2ccccc2)cc1` the value was 2510 nM (active).
Regarding `FC(F)Sc1ccc(N=C2NN=C(c3ccc4c(c3)OCCO4)CS2)cc1`, the activity change, negative = inhibition is -6.33%.
